Source: paper PMC7826789 (International Journal of Molecular Sciences, 2021)

Key:
Settings in all cases: Compound Concentration (nM):1000
CDKL3 = test system: CDKL3
CDKL5 = test system: CDKL5
CHEK1 = test system: CHEK1
CHEK2 = test system: CHEK2
CIT = test system: CIT
CLK1 = test system: CLK1
CLK2 = test system: CLK2
CLK3 = test system: CLK3
CLK4 = test system: CLK4
CSF1R-autoinhibited = test system: CSF1R-autoinhibited
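Note: KINOMEscan scanMAX binding as percent activity remaining versus control; lower means stronger binding.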

Compound	Percent Control (CDKL3)	Percent Control (CDKL5)	Percent Control (CHEK1)	Percent Control (CHEK2)	Percent Control (CIT)	Percent Control (CLK1)	Percent Control (CLK2)	Percent Control (CLK3)	Percent Control (CLK4)	Percent Control (CSF1R-autoinhibited)
CCS(=O)(=O)c1ccc(OC)c(Nc2ncc(-c3cccc(OC)c3)o2)c1 [GW580509X]	100%	59%	100%	100%	100%	6.9%	3.9%	71%	15%	43%
NS(=O)(=O)c1ccc(N/N=C2\C(=O)Nc3ccc(Cl)cc32)cc1 [GW280670X]	100%	100%	100%	100%	100%	100%	100%	100%	96%	60%
Cl.O=C(Nc1ccc(Oc2ccc3[nH]c(NC(=O)c4ccco4)nc3c2)cc1)Nc1cc(C(F)(F)F)ccc1F [GW683134A]	100%	100%	88%	97%	0.4%	47%	89%	100%	44%	79%
C/C(Nc1ccc(S(N)(=O)=O)cc1)=C1/C(=O)Nc2ccccc21 [GW335962X]	94%	100%	93%	51%	86%	98%	78%	98%	100%	40%
NS(=O)(=O)c1ccc(N/N=C2\C(=O)Nc3ccc(C(=O)NCCc4c[nH]cn4)cc32)cc1 [GW300660X]	100%	36%	100%	64%	100%	72%	5.5%	100%	76%	90%
NS(=O)(=O)c1ccc(N/N=C2\C(=O)Nc3ccc(C(=O)NCc4ccncc4)cc32)cc1 [GW300657X]	84%	6.5%	100%	67%	87%	67%	17%	92%	75%	83%
CCc1ccc(Oc2nccc(-c3c(-c4ccc(F)cc4)ncn3C3CCNCC3)n2)cc1 [SB-242719]	100%	84%	90%	84%	1.2%	100%	70%	100%	100%	77%
COc1ccc(COc2ccc(Cc3cnc(N)nc3N)cc2OC)cc1 [GW632580X]	90%	84%	91%	100%	80%	100%	91%	100%	100%	
COc1cc(C=NNc2ncnc3c2cnn3-c2ccccc2)ccc1O [GW513184X]	100%	100%	100%	97%	96%	48%	83%	82%	60%	100%
Cc1cc(O)cc(C)c1/C=C/c1cncc(C(N)=O)c1 [GW435821X]	100%	100%	100%	99%	98%	89%	100%	100%	74%	87%
NS(=O)(=O)c1ccc(Nc2ncc(-c3ccccc3)o2)cc1 [GW572399X]	100%	100%	100%	100%	100%	100%	100%	100%	100%	58%
C[C@@H](Oc1cc(-n2cnc3ccc(OC4CCN(C)CC4)cc32)sc1C(N)=O)c1ccccc1Cl [GSK579289A]	100%	100%	90%	100%	78%	62%	88%	87%	95%	73%
COc1ccc2cc(-c3c(-c4ccncc4)nc(-c4ccc(S(C)(=O)=O)cc4C)n3C)ccc2c1 [SB-633825]	86%	82%	88%	100%	100%	96%	87%	97%	62%	66%
NS(=O)(=O)c1ccc(N/N=C2\C(=O)Nc3ccc(-c4cnco4)cc32)cc1 [GW276655]	37%	16%	100%	93%	79%	36%	24%	100%	37%	88%
CN(C)c1cc2c(Nc3ccc4c(cnn4Cc4ccccc4)c3)ncnc2cn1 [GW282974X]	100%	40%	85%	2.9%	79%	75%	86%	100%	100%	100%
CN1CCN(C(=O)c2ccc(NC(=O)Nc3ccc(N(C)c4ccnc(Nc5ccc(CS(C)(=O)=O)cc5)n4)cc3)cc2)CC1.Cl [GW830263A]	72%	100%	100%	68%	79%	84%	54%	95%	100%	8.8%
COc1cc(C)c(N(C)C(=O)CN(C)C)cc1Nc1nc(Nc2cccc(F)c2C(N)=O)c2cc[nH]c2n1 [GSK2219385]	100%	44%	92%	69%	100%	54%	58%	91%	67%	100%
COc1cc2ncn(-c3cc(O[C@H](C)c4ccccc4Cl)c(C(N)=O)s3)c2cc1OC [GSK237701A]	76%	100%	100%	100%	100%	81%	90%	77%	68%	70%
COc1ccccc1-c1cc(/C=C2\C(=O)Nc3ncc(Br)cc32)cc(Br)c1O [GW442130X]	93%	88%	100%	79%	89%	100%	67%	84%	85%	100%
CN(C)CCNC(=O)Nc1ccc(N(C)c2ccnc(Nc3ccc(CS(C)(=O)=O)cc3)n2)cc1.Cl [GW830900A]	100%	100%	100%	93%	100%	85%	94%	99%	100%	41%

Compound	Percent Control (CDKL3)	Percent Control (CDKL5)	Percent Control (CHEK1)	Percent Control (CHEK2)	Percent Control (CIT)	Percent Control (CLK1)	Percent Control (CLK2)	Percent Control (CLK3)	Percent Control (CLK4)	Percent Control (CSF1R-autoinhibited)
Cl.O=S1CCN(Cc2ccc(-c3ccc4ncnc(Nc5ccc(OCc6ccccc6)c(F)c5)c4c3)o2)CC1 [GW576924A]	100%	60%	100%	99%	100%	100%	100%	100%	100%	100%
COc1ccc2[nH]c3c4[nH]c5ccc(OC)cc5c4c4c(c3c2c1)C(=O)NC4=O [GW296115X]	91%	94%	12%	1.7%	35%	80%	56%	79%	57%	59%
O=C(Nc1n[nH]c2nc(-c3ccc(O)cc3)c(Br)cc12)C1CC1 [SB-725317]	100%	37%	100%	100%	51%	100%	95%	100%	100%	96%
Cl.O=C(Nc1ccc(Oc2ccc3[nH]c(NC(=O)c4ccccc4)nc3c2)cc1)Nc1cc(C(F)(F)F)ccc1F [GW709042A]	96%	100%	96%	100%	0%	44%	100%	100%	79%	79%
O=C1Nc2ccc(C(=O)c3ccco3)cc2C1=Cc1cc(Cl)c(O)c(Cl)c1 [GW406108X]	100%	100%	100%	42%	89%	3.3%	0.1%	6.2%	12%	61%
Cl.c1ccc(Cc2nc3ccc(Nc4ncnc5ccccc45)cc3[nH]2)cc1 [GR269666A]	100%	59%	100%	94%	100%	91%	93%	100%	100%	100%
COc1cccc(-c2c[nH]c3c(N/N=C/c4ccncc4)ncnc23)c1 [GW814408X]	8%	4.2%	100%	86%	54%	30%	44%	80%	30%	74%
COc1ccc2c(-c3ccnc(Nc4cccc(OC(F)(F)F)c4)n3)cnn2n1 [GW810372X]	0%	14%	100%	100%	97%	1.3%	2.8%	32%	2.4%	86%
COc1cc2ncnc(Nc3ccc4c(cnn4Cc4ccccc4)c3)c2cc1OC.Cl [GW282449A]	100%	55%	100%	0%	100%	100%	100%	100%	100%	100%
Cl.O=C(O[C@H]1CN[C@H](C#Cc2cc3ncnc(Nc4ccc5c(cnn5Cc5ccccc5)c4)c3s2)C1)N1CCOCC1 [GSK200398A]	100%	40%	100%	24%	77%	83%	100%	90%	100%	87%
CC1=C(C(=O)Nc2ccc3[nH]ncc3c2)C(c2ccc(Cl)c(Cl)c2)CC(=O)N1 (stereo not drawn) [GSK299115A]	95%	97%	95%	100%	100%	75%	67%	78%	52%	74%
CCS(=O)(=O)c1ccc(OC)c(Nc2ncc(-c3cccc(F)c3)o2)c1 [GW621970X]	100%	60%	100%	100%	100%	19%	12%	75%	23%	6.2%
CCn1c(-c2nonc2N)nc2c(C#CC(C)(C)O)nc(OCCNC)cc21.Cl [GSK949675]	100%	100%	100%	86%	44%	100%	87%	100%	90%	100%
COc1cccc(-n2ncc3c(N/N=C/c4ccncc4)ncnc32)c1 [GW784752X]	46%	5.1%	100%	87%	86%	42%	61%	100%	45%	96%
COC(=O)Nc1nc2ccc(Oc3ccc(NC(=O)Nc4cc(C(F)(F)F)ccc4F)cc3)cc2s1.Cl [GW693917A]	15%	38%	95%	76%	1.8%	42%	100%	82%	100%	86%
CC(C)COC(=O)c1ccc2c(c1)/C(=C/Nc1ccc(S(N)(=O)=O)cc1)C(=O)N2 [GW416981X]	64%	5.1%	100%	42%	86%	18%	2.3%	98%	41%	95%
COc1cc(/C=N/Nc2ncnc3[nH]ncc23)ccc1O [GW578748X]	97%	100%	7%	51%	83%	19%	29%	85%	50%	56%
Nc1ncnc2occ(-c3ccc(NC(=O)Nc4cc(C(F)(F)F)ccc4F)cc3)c12 [GW770249X]	13%	100%	100%	96%	44%	41%	100%	100%	57%	25%
CC1=C(C(=O)Nc2ccc3[nH]ncc3c2)C(c2ccc3ccccc3c2)CC(=O)N1 (stereo not drawn) [GSK270822A]	72%	100%	92%	100%	99%	95%	80%	91%	70%	54%
COc1cc(N2CCN(C(C)C)CC2)ccc1Nc1nc(Nc2ccc(F)cc2C(=O)NC[C@@H](O)CO)c2cc[nH]c2n1 [GSK1392956A]	100%	43%	94%	0.2%	80%	1.6%	2.6%	77%	7.5%	100%
